Inconclusive results are not listed. Active and inactive are the calls of the source. The calls were made as follows, unless noted: active = hit-call score of the fitted dose curve at least 0.9, where 1 is the maximum; inactive = score below 0.9.
Legend:
[1] = ATG_RORE_CIS: Attagene CIS-FACTORIAL HepG2 Assay for human RAR-related Orphan Receptor Element (RORE) (AID 2282959); conditions: HepG2 Attagene cis-factorial RORE reporter, mRNA; actives raise or lower the signal
Method in brief: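 Measured here: transcript induction of a cis-regulated reporter in HepG2 cells transiently transfected via FuGene 6. After 24 h, RNA was processed by RT-PCR and fluorescent capillary electrophoresis; DMSO defined baseline activity.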

[2] = ATG_Sox_CIS: Attagene CIS-FACTORIAL HepG2 Assay for human SRY-box transcription factor (SOX) (AID 2282960); conditions: HepG2 Attagene cis-factorial SOX reporter, mRNA; actives raise or lower the signal
Method in brief: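 Using transiently transfected HepG2 cells, reporter transcription driven by cis elements was assessed 24 h after dosing. Signal was fluorescence of capillary-separated RT-PCR products, with DMSO defining baseline activity.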

[3] = molecular target: Transcription factor Sp1 (Homo sapiens) (UniProt P08047); test: ATG_Sp1_CIS: Attagene CIS-FACTORIAL HepG2 Assay for human Specificity Protein 1 (Sp1) (AID 2282961); conditions: HepG2 Sp1 cis-reporter transcription, actives raise or lower the signal
Method in brief: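 After transient transfection of HepG2 cells with cis-promoter reporter units and 24 h chemical treatment, reporter transcripts were quantified by RT-PCR and capillary electrophoresis fluorescence. Gain- and loss-of-signal fitted against DMSO.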

[4] = ATG_SREBP_CIS: Attagene CIS-FACTORIAL HepG2 Assay for human Sterol Regulatory Element Binding (SREBP) (AID 2282962); conditions: HepG2 Attagene cis-factorial SREBP reporter, mRNA; actives raise or lower the signal
Method in brief: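 HepG2 cells transiently transfected with multiplexed cis-promoter reporter units sensing endogenous transcription factors; reporter mRNA measured 24 h after dosing by RT-PCR, 6-FAM labeling, HpaI digestion and capillary electrophoresis. Bidirectional fit versus DMSO.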

[5] = molecular target: Signal transducer and activator of transcription 3 (Homo sapiens) (UniProt P40763); test: ATG_STAT3_CIS: Attagene CIS-FACTORIAL HepG2 Assay for human Signal Transducer and Activator of Transcription 3 (STAT3) (AID 2282963); conditions: HepG2, Attagene cis-factorial STAT3 reporter transcription; actives raise or lower the signal
Method in brief: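 Transcript-level reporter assay. HepG2 transient MRTU transfection, 24 h exposure, fluorescence detection after RT-PCR and CE; DMSO baseline.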

[6] = ATG_TA_CIS: Attagene CIS-FACTORIAL HepG2 Assay for human TA Basal Promoter (AID 2282964); conditions: HepG2 Attagene CIS-factorial TA basal promoter reporter; actives raise or lower the signal
Method in brief: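 Background-control readout: TA basal promoter reporter mRNA, fitted in both directions relative to DMSO. Measured by RT-PCR and capillary electrophoresis 24 hours after treating HepG2 human liver cells transiently carrying multiplexed cis-regulated reporter constructs.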

[7] = ATG_TCF_b_cat_CIS: Attagene CIS-FACTORIAL HepG2 Assay for human T-Cell-Factor with beta-catenin (TCF/b-cat) (AID 2282965); conditions: HepG2 TCF/beta-catenin cis-reporter transcription, actives raise or lower the signal
Method in brief: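 Using capillary electrophoresis as the read-out, labelled reporter cDNA fragments from transiently transfected HepG2 were sized and quantified. Exposure lasted 24 hours; activity in either direction was referenced to DMSO.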

[8] = ATG_TAL_CIS: Attagene CIS-FACTORIAL HepG2 Assay for human TAL Basal Promoter (AID 2282966); conditions: HepG2 Attagene cis-factorial TAL promoter reporter; actives raise or lower the signal;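 also: background control endpoint measuring basal TAL promoter reporter mRNA not a specific factor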
Method in brief: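 HepG2 cells were transiently transfected with promoter-driven multiplexed reporter units and dosed for 24 h. Reporter mRNA was measured by RT-PCR with capillary electrophoresis fluorescence; bidirectional fits used DMSO as baseline, serving as a background control.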

[9] = ATG_TGFb_CIS: Attagene CIS-FACTORIAL HepG2 Assay for human Transforming Growth Factor (TGF) (AID 2282967); conditions: HepG2 Attagene CIS TGFb reporter, mRNA transcription; actives raise or lower the signal
Method in brief: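 Endogenous TGFB1-linked transcription factor activity read as reporter mRNA via RT-PCR and capillary electrophoresis, 24 h after dosing transiently transfected HepG2 cells. Gain or loss of signal fitted relative to DMSO.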

[10] = molecular target: Nuclear receptor subfamily 1 group I member 3 (Homo sapiens) (UniProt Q14994); test: ATG_CAR_TRANS: Attagene TRANS-FACTORIAL HepG2 Assay for human Constitutive Androstane Receptor (CAR) (AID 2282969; active = hit-call score of the fitted dose curve at least 0.9, where 1 is the maximum;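 also: activators raise reporter mRNA above DMSO so AC50 marks induction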); conditions: HepG2 Attagene TRANS-FACTORIAL CAR reporter
Method in brief: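 HepG2 cells transiently transfected with multiplexed GAL4-UAS reporter units expressing chimeric NR-Gal4 proteins; compound exposure 24 h. Reporter mRNA measured by RT-PCR, 6-FAM labelling, HpaI digestion and capillary electrophoresis; gain-of-signal fitted against DMSO baseline.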

[11] = molecular target: Estrogen receptor (Homo sapiens) (UniProt P03372); test: ATG_ERa_TRANS: Attagene TRANS-FACTORIAL HepG2 Assay for human Estrogen Receptor alpha (ERa) (AID 2282970; active = hit-call score of the fitted dose curve at least 0.9, where 1 is the maximum); conditions: HepG2 Attagene TRANS ERa GAL4 reporter, mRNA
Method in brief: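 HepG2 cells transiently transfected with multiplexed GAL4-UAS reporter units; ERa activity read via exogenous chimeric NR-Gal4 protein. After 24 hour compound exposure, reporter mRNA measured by RT-PCR with 6-FAM labelling and capillary electrophoresis; gain-of-signal fitted relative to DMSO.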

[12] = molecular target: X-box-binding protein 1 (Homo sapiens) (UniProt P17861); test: ATG_Xbp1_CIS: Attagene CIS-FACTORIAL HepG2 Assay for human X-box Binding Protein 1 (XBP1) (AID 2282972); conditions: HepG2 XBP1 cis-element reporter, Attagene multiplex; actives raise or lower the signal
Method in brief: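 HepG2 cells transiently transfected with multiple cis-element reporter units report endogenous TF activity; 24 h exposure, then reporter mRNA measured by RT-PCR, 6-FAM labelling, HpaI digestion and capillary electrophoresis. Bidirectional fitting versus DMSO.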

[13] = molecular target: Glucocorticoid receptor (Homo sapiens) (UniProt P04150); test: ATG_GR_TRANS: Attagene TRANS-FACTORIAL HepG2 Assay for human Glucocorticoid Receptor (GR) (AID 2282978; active = hit-call score of the fitted dose curve at least 0.9, where 1 is the maximum;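 also: activators score as hits since higher reporter transcript over DMSO is fitted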); conditions: HepG2 Attagene TRANS GR reporter, mRNA transcription
Method in brief: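 HepG2 transient transfection, multiple reporter units, GAL4-UAS under NR-GAL4 chimera control. 24 h treatment. Reporter mRNA by RT-PCR/CE fluorescence, DMSO as negative control.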

[14] = ATG_M_19_TRANS: Attagene TRANS-FACTORIAL HepG2 Assay for M19 Transcription Factor (Internal Marker) (AID 2282974; active = hit-call score of the fitted dose curve at least 0.9, where 1 is the maximum); conditions: HepG2 Attagene TRANS-FACTORIAL M19 internal marker reporter
Method in brief: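 Gain-of-signal in reporter mRNA, relative to DMSO, was scored from capillary electrophoresis fluorescence. HepG2 cells carried transiently transfected multiple reporter transcription units and were incubated with test chemicals for 24 h.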

[15] = ATG_GAL4_TRANS: Attagene TRANS-FACTORIAL HepG2 Assay for GAL4 (Internal Marker) (AID 2282976; active = hit-call score of the fitted dose curve at least 0.9, where 1 is the maximum); conditions: HepG2 Attagene TRANS GAL4 internal marker reporter
Method in brief: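 HepG2 cells transiently transfected with multiplexed GAL4-UAS reporter constructs were dosed for 24 h. Reporter mRNA was measured by RT-PCR, 6-FAM primer extension, HpaI digestion and capillary electrophoresis, and gain of signal was fitted relative to DMSO.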

[16] = molecular target: Bile acid receptor (Homo sapiens) (UniProt Q96RI1); test: ATG_FXR_TRANS: Attagene TRANS-FACTORIAL HepG2 Assay for Farnesoid X Receptor (FXR) (AID 2282979; active = hit-call score of the fitted dose curve at least 0.9, where 1 is the maximum;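 also: hits raise reporter mRNA above DMSO so AC50 marks FXR activation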); conditions: HepG2 Attagene TRANS FXR-GAL4 reporter transcription
Method in brief: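 HepG2 cells transiently transfected with reporter constructs in which a chimeric FXR-GAL4 protein drives a GAL4-UAS reporter; 24 h compound exposure. Reporter mRNA measured by RT-PCR, FAM labelling, HpaI digestion and capillary electrophoresis; gain-of-signal versus DMSO.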

[17] = molecular target: Steroid hormone receptor ERR1 (Homo sapiens) (UniProt P11474); test: ATG_ERRa_TRANS: Attagene TRANS-FACTORIAL HepG2 Assay for human Estrogen-Related Receptor alpha (ERRa) (AID 2282971; active = hit-call score of the fitted dose curve at least 0.9, where 1 is the maximum); conditions: HepG2 Attagene TRANS reporter, ERRa transactivation
Method in brief: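 HepG2 cells transiently transfected with multiplexed GAL4-UAS reporter units reading chimeric ERRa-Gal4 activity; 24 h compound exposure. Reporter mRNA measured by RT-PCR, 6-FAM labelling, HpaI digest and capillary electrophoresis; gain of signal fitted versus DMSO baseline.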

[18] = molecular target: Estrogen-related receptor gamma (Homo sapiens) (UniProt P62508); test: ATG_ERRg_TRANS: Attagene TRANS-FACTORIAL HepG2 Assay for human Estrogen-Related Receptor gamma (ERRg) (AID 2282977; active = hit-call score of the fitted dose curve at least 0.9, where 1 is the maximum;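 also: hits increase reporter signal over DMSO so potencies reflect activators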); conditions: HepG2 Attagene TRANS reporter, ERRg transactivation
Method in brief: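 Transfect HepG2 with multiple GAL4-UAS reporter transcription units; dose chemicals 24 h; isolate RNA, reverse-transcribe with oligo(dT), PCR-amplify, label with 6-FAM, digest with HpaI; size fragments by capillary electrophoresis. DMSO serves as negative control.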

Measured: outcome

Chain of Bile acid receptor (Homo sapiens) (Q96RI1 whole entry, looked up, the tested form may be a part): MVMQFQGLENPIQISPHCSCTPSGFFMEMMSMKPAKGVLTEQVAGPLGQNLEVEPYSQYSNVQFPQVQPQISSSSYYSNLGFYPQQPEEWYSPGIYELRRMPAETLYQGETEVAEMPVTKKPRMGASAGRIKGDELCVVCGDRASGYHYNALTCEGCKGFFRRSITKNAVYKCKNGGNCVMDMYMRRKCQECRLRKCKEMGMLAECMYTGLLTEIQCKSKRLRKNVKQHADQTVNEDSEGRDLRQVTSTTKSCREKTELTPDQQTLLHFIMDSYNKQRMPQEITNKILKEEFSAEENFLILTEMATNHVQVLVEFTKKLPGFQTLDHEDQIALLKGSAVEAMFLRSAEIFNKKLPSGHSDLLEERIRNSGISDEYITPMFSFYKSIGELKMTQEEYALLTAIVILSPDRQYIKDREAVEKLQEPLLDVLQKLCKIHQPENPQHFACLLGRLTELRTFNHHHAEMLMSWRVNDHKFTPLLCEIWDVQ
Chain of Transcription factor Sp1 (Homo sapiens) (P08047 whole entry, looked up): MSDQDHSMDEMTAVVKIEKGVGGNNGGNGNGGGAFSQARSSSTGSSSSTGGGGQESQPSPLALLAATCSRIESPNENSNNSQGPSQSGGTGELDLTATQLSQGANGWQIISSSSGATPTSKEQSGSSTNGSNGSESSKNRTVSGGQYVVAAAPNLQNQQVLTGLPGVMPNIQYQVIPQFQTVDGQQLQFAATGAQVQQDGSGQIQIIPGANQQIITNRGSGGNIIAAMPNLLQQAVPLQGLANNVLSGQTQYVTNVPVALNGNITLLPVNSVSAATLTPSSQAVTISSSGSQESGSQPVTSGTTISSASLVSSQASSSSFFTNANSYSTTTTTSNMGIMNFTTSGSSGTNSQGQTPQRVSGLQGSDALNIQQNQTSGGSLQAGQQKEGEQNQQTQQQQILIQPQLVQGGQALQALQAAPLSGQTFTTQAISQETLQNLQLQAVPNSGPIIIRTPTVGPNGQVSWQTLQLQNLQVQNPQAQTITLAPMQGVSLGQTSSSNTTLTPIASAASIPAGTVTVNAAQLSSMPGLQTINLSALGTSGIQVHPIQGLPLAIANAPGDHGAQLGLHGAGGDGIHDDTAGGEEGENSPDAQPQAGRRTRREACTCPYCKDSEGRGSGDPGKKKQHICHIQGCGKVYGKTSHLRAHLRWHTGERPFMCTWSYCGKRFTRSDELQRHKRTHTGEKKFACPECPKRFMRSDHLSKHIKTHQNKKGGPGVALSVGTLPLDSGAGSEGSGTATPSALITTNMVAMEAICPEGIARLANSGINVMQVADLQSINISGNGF
Chain of X-box-binding protein 1 (Homo sapiens) (P17861 whole entry, looked up): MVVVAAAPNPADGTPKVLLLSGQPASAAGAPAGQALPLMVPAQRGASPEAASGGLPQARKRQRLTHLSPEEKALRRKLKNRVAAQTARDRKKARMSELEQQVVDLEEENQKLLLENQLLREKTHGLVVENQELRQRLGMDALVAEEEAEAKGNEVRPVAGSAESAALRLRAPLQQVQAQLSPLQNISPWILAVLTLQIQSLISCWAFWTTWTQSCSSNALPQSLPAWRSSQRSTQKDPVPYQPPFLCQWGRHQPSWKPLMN
Chain of Signal transducer and activator of transcription 3 (Homo sapiens) (P40763 whole entry, looked up): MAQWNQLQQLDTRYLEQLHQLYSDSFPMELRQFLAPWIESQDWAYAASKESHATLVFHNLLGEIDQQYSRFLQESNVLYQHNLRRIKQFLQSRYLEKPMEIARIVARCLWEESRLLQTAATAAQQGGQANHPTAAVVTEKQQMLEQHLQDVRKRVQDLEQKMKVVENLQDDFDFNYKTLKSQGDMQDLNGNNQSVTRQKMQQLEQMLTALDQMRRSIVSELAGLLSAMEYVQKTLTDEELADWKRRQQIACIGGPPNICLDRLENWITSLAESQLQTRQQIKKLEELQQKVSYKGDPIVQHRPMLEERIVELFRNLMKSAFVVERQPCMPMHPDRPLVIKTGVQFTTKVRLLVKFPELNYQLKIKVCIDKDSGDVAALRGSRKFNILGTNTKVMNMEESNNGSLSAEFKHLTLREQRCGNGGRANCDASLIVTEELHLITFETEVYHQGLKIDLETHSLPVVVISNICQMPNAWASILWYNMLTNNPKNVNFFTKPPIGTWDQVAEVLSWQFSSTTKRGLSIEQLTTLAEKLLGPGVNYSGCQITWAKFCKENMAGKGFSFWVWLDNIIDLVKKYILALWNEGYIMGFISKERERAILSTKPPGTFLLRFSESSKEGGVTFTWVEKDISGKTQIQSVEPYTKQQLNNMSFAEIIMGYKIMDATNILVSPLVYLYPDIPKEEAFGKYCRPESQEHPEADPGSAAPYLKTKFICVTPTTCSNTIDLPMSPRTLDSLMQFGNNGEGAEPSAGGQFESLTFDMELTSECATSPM
Chain of Nuclear receptor subfamily 1 group I member 3 (Homo sapiens) (Q14994 whole entry, looked up, the tested form may be a part): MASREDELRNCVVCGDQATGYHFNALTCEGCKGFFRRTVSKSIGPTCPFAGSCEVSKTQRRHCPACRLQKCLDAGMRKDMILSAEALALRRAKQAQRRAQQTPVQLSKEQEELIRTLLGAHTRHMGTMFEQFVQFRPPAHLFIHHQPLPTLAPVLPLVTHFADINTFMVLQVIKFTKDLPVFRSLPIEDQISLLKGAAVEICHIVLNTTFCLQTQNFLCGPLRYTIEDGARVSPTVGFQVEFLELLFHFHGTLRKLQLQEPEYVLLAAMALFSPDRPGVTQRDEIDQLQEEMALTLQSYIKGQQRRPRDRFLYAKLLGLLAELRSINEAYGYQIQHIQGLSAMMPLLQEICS
Chain of Glucocorticoid receptor (Homo sapiens) (P04150 whole entry, looked up, the tested form may be a part): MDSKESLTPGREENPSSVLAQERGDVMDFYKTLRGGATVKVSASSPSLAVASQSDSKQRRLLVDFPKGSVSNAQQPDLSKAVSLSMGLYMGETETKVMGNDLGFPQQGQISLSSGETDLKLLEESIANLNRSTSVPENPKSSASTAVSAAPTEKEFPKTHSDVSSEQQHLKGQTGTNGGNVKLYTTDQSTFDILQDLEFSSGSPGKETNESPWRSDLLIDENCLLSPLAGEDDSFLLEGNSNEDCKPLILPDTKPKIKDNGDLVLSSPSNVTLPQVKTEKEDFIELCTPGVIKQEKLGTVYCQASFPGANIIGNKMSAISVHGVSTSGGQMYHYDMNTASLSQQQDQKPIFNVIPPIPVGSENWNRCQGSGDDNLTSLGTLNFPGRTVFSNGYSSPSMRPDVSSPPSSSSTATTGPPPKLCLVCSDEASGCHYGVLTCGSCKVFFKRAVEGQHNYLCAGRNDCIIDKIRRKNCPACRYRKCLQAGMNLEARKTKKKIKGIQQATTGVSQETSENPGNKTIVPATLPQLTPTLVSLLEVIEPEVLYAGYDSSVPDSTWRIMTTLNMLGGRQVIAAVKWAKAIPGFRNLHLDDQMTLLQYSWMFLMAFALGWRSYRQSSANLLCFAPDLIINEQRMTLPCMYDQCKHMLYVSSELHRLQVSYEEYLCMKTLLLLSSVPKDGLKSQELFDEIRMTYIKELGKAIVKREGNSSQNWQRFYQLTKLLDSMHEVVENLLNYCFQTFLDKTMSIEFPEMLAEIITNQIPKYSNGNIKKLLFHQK
Chain of Steroid hormone receptor ERR1 (Homo sapiens) (P11474 whole entry, looked up, the tested form may be a part): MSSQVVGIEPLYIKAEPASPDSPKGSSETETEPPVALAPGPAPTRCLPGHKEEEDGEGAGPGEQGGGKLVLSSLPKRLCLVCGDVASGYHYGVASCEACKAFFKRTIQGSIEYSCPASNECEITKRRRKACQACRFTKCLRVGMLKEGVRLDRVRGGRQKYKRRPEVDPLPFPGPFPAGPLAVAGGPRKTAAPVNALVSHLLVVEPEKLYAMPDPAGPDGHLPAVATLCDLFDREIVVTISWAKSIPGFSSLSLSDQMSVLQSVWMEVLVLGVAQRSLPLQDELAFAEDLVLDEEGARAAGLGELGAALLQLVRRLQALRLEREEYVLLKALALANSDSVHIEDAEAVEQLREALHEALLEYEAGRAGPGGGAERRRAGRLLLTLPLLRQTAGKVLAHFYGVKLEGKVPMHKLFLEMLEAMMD
Chain of Estrogen receptor (Homo sapiens) (P03372 whole entry, looked up, the tested form may be a part): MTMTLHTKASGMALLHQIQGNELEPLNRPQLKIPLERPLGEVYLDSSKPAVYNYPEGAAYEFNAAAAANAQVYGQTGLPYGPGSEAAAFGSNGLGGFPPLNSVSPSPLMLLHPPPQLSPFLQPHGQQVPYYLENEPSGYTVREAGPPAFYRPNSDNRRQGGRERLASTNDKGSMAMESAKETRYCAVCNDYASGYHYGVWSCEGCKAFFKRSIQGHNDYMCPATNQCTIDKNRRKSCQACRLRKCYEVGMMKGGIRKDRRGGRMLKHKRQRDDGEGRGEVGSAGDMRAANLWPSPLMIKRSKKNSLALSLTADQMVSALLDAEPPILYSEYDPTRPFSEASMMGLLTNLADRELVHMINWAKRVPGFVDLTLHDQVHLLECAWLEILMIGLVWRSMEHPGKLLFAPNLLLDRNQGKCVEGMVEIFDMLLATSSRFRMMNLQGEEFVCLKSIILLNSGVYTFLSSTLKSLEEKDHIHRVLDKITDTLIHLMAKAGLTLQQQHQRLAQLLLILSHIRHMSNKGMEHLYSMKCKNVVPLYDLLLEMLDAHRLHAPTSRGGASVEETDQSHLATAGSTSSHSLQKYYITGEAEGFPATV
Chain of Estrogen-related receptor gamma (Homo sapiens) (P62508 whole entry, looked up, the tested form may be a part): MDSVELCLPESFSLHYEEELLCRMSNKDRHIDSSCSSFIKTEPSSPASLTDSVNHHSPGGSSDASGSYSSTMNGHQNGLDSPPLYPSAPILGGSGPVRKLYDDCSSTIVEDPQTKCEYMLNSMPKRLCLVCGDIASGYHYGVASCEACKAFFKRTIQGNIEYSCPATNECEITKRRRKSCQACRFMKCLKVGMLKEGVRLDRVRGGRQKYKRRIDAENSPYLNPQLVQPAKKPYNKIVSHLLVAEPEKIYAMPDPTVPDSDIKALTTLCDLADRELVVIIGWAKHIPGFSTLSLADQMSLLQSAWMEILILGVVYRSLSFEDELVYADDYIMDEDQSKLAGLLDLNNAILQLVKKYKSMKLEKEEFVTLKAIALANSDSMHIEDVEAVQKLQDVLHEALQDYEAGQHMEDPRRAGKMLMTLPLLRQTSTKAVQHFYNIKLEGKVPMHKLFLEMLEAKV

CCNc1nc(NCC)nc(SC)n1
inactive: [1] | [2] | [3] | [4] | [5] | [6] | [7] | [8] | [9] | [10] | [11] | [12] | [13]

C[C@H]1C(=O)O[C@@H]2CCN3CC=C(COC(=O)[C@](C)(O)[C@]1(C)O)[C@H]23
inactive: [1] | [2] | [3] | [4] | [5] | [6] | [7] | [8] | [9] | [12] | [14] | [15] | [16]

Cc1cc(Cl)ccc1N
inactive: [1] | [2] | [3] | [4] | [5] | [6] | [7] | [8] | [9] | [10] | [12] | [14] | [15] | [13]

N#Cc1ccccc1Cl
inactive: [1] | [2] | [3] | [4] | [5] | [6] | [7] | [8] | [9] | [17] | [12] | [16]

COC(=O)Nc1cccc(OC(=O)Nc2cccc(C)c2)c1
inactive: [1] | [2] | [3] | [4] | [5] | [6] | [7] | [8] | [9] | [12] | [14] | [18] | [16]

O=C1C[C@@H]2OCC=C3CN4CC[C@]56c7ccccc7N1[C@H]5[C@H]2[C@H]3C[C@H]46
inactive: [1] | [2] | [3] | [4] | [5] | [6] | [7] | [8] | [9] | [12] | [14] | [15]

Cc1cccc(C)c1NC(=O)CN1CCCC1=O
inactive: [1] | [2] | [3] | [4] | [5] | [6] | [7] | [8] | [9] | [12] | [16]

CC(C)CP(=S)(S)CC(C)C
inactive: [1] | [2] | [3] | [4] | [5] | [6] | [7] | [8] | [9] | [10] | [12] | [15] | [13]

N#Cc1cccnc1
inactive: [1] | [2] | [3] | [4] | [5] | [6] | [7] | [8] | [9] | [17] | [12] | [14] | [15]

C#C[C@]1(O)CC[C@H]2[C@@H]3CCC4=CC(=O)CC[C@]4(C)[C@H]3CC[C@@]21C
inactive: [1] | [2] | [3] | [4] | [5] | [6] | [7] | [8] | [9] | [12]

From PubChem BioAssay (EPA / NIEHS)
